Source: PubChem BioAssay (NCI)
About 79,000 compounds went through this panel and 15% of them were active in at least one assay; those are over-represented in the sample as a whole. Active and inactive are the calls of the source. No stated cut-off is given here; in the data, active means growth inhibition above about 70%; inactive means the rest.

Tests used:
[1] = NCI Yeast Anticancer Drug Screen. Data for the rad50 strain (AID 155);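 further: 0% = growth of vehicle-only cultures of the same strain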; conditions: S. cerevisiae rad50 strain growth inhibition; at 50.0 µM; hits give high values
Summary of the method: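 Growth of the mutant yeast was measured after compound exposure and referenced to vehicle-treated cultures.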

[2] = NCI Yeast Anticancer Drug Screen. Data for the mec2-1 strain (AID 157); conditions: S. cerevisiae mec2-1 strain, at 50.0 µM, hits give high values
Summary of the method: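 Strain: mec2-1 (DNA repair/cell cycle alteration). Compound exposure, then growth measured; inhibition expressed relative to vehicle.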

[3] = NCI Yeast Anticancer Drug Screen. Data for the sgs1 mgt1 strain (AID 161);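 further: 0% = growth of cultures given vehicle only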; conditions: S. cerevisiae sgs1 mgt1 strain, at 50.0 µM, hits give high values
Summary of the method: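 Inhibition of yeast growth, normalised to vehicle-treated controls, is reported for a strain bearing genetic alterations in DNA damage repair.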

[4] = NCI Yeast Anticancer Drug Screen. Data for the cln2 rad14 strain (AID 165);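 further: 0% = growth equal to vehicle treated cultures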; conditions: S. cerevisiae cln2 rad14 strain, at 50.0 µM, hits give high values
Summary of the method: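 Compounds are applied to the cln2 rad14 yeast strain, and growth is then compared with that of vehicle-treated cultures to give inhibition.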

[5] = NCI Yeast Anticancer Drug Screen. Data for the bub3 strain (AID 167); conditions: S. cerevisiae bub3 mutant strain, at 50.0 µM, hits give high values
Summary of the method: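 Whole-cell yeast assay. The mutant strain was incubated with compounds, and growth inhibition was determined by comparison with vehicle-treated cells.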

[6] = NCI Yeast Anticancer Drug Screen. Data for the mlh1 rad18 strain (AID 175); conditions: S. cerevisiae mlh1 rad18 strain growth inhibition; at 50.0 µM; hits give high values
Summary of the method: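 Read-out is yeast growth inhibition, calculated against vehicle-only controls. The compound was applied to a strain engineered with DNA damage repair alterations.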

Measured: growth inhibition

CNC(=O)c1nnn(Cc2ccc(OC)cc2)c1Cl
inactive: [1] -8.05% | [2] -8.9% | [3] -14.7% | [4] -69% | [5] -1.3% | [6] -8.15%

COc1cc(C2C(C(=O)NCc3ccccc3)=C(C)NC(C)=C2C(=O)NCc2ccccc2)ccc1O
inactive: [1] -27.1% | [2] -11.1% | [3] -23.9% | [4] -3.9% | [5] -7% | [6] -21.2%

Cc1ccc(S(=O)(=O)N2CCOCC2)cc1
inactive: [1] -2.9% | [2] -20.1% | [3] -13.3% | [4] 15.5% | [5] -0.7% | [6] -30.4%

N#CC(OC(=O)c1ccccc1)C(OC(=O)c1ccccc1)C(COC(=O)c1ccccc1)OC(=O)c1ccccc1 (stereo unspecified)
inactive: [1] -38.9% | [2] 6.3% | [3] 9.95% | [4] 20.5% | [5] -10.5% | [6] 26.6%

CCOC(=O)C1C(C)NC(C)C(C(=O)OCC)C1c1ccccc1Cl (stereo unspecified)
inactive: [1] 11.1% | [2] 6.25% | [3] 6.35% | [4] 4.25% | [5] 2.9% | [6] 9.8%

COc1nn(C)c(=O)c2cccnc12
inactive: [1] -2.05% | [2] 7.6% | [3] -3.1% | [4] -6.25% | [5] 12.6% | [6] 1.2%

Cc1[nH]c2ccccc2c1C1Cc2ccccc2N1C(=O)/C=C/C=C/c1ccccc1 (stereo unspecified)
inactive: [1] 10.4% | [2] 24.7% | [3] -39.4% | [4] 38.5% | [5] 2.2% | [6] 15.2%

CCC(=O)Nc1nnc(SCCCCCCCCCCSc2nnc(NC(=O)CC)s2)s1
inactive: [1] 20.6% | [2] 4.95% | [3] 17.7% | [4] 19.3% | [5] -2.5% | [6] 21.5%

CCCC1=C(OC)C(=O)c2c(C)cc(Cl)nc2C1=O
active: [3] 86.2% | [4] 78.8% | [5] 87.5%
inactive: [1] 48.5% | [2] 48.2% | [6] 38.9%

CCCNS(=O)(=O)c1ccccc1C(=O)NC1CCCCC1
inactive: [1] 3.25% | [2] -9.9% | [3] 4.05% | [4] 10.8% | [5] -19.7% | [6] 22.2%

COc1cc(CC2C(=O)OCC2C2(c3ccc4c(c3)OCO4)SCCCS2)cc(OC)c1OC (stereo unspecified)
inactive: [1] 10.4% | [2] 8.3% | [3] 0.15% | [4] 27.5% | [5] 3.2% | [6] 26.8%

O=C(NCN1CCOCC1)Nc1ccc(Cl)cc1
inactive: [1] -13.4% | [2] 8.5% | [3] -4.8% | [4] -22.3% | [5] 8.75% | [6] -3.25%

CC(C)(C)OC(=O)Cn1ncn(NC(=O)Cc2ccccc2)c1=O
inactive: [1] -20.5% | [2] -24.5% | [3] -21.4% | [4] -56.2% | [5] -38.2% | [6] -0.1%

CCN(CC)C(=O)C1CC=CCC1C(=O)O (stereo unspecified)
inactive: [1] 41.3% | [2] 19.3% | [3] 23.9% | [4] -38.5% | [5] 1.85% | [6] 30.1%

OC(CBr)(c1ccccc1)c1ccccc1
inactive: [1] 13.5% | [2] 23.4% | [3] 19.9% | [4] 31.3% | [5] 7% | [6] 24.1%

C/C=C/C(=O)OCCc1ccccc1
inactive: [1] 21.8% | [2] 3.4% | [3] 3.75% | [4] -5.5% | [5] 12.8% | [6] 27.5%

Nc1ccn([C@@H]2C=C(CO)[C@@H](O)[C@H]2O)c(=O)n1
inactive: [1] -16.1% | [2] -20.6% | [3] -22.5% | [4] -13.3% | [5] -10.4% | [6] -21.9%

O=C(c1ccccc1)c1ccc2[nH]ccc(=O)c2c1
inactive: [1] -4.7% | [2] 0.5% | [3] -3.7% | [4] -31.1% | [5] -7.85% | [6] 4.3%

CC(C)(C)c1ccnc(C(O)(C(F)(F)F)C(F)(F)F)c1
inactive: [1] -3.4% | [2] -12.2% | [3] -12.2% | [4] -43.8% | [5] -7.75% | [6] -12.4%

O=C1NC(=O)[C@@H](OCC2CCCCC2)[C@@H]2OCC3OC(C(O)C3O)C12 (stereo partly specified)
inactive: [1] -33.9% | [2] -3.1% | [3] 9.9% | [4] 23.2% | [5] 10.3% | [6] -5.7%

O=C(O)COc1c(Cl)cc(Cl)c2cccnc12
inactive: [1] 28.9% | [2] -3.85% | [3] -15.7% | [4] -16.9% | [5] -63.2% | [6] -4.45%

c1coc(C2SCSCS2)c1
inactive: [1] 0.35% | [2] 5.8% | [3] -6.7% | [4] -13.5% | [5] -8.2% | [6] -4.2%

COCC1OC(OC2(COC)OC(COC)C(OC)C2OC)C(OC)C(OC)C1OC (stereo unspecified)
inactive: [1] 22.1% | [2] -4.15% | [3] -9.2% | [4] -34.2% | [5] -18.1% | [6] 5.6%

CC1(C)COC(c2ccc(C(C)(C)C)cc2C(O)(c2cc(C(C)(C)C)ccc2C2=NC(C)(C)CO2)c2cc(C(C)(C)C)ccc2C2=NC(C)(C)CO2)=N1
inactive: [1] -8.8% | [2] -4.2% | [3] 7% | [4] -5.5% | [5] 28.6% | [6] -1.1%

O=C(N/N=C\c1ccc(Cl)cc1)c1ccccc1
inactive: [1] 8% | [2] 6.9% | [3] -0.1% | [4] 4.45% | [5] 7.05% | [6] -4.55%

CC1(C)OC(=O)N=C1c1ccc(F)cc1
inactive: [1] -9.3% | [2] 7.7% | [3] -1.25% | [4] 2% | [5] -1.65% | [6] 17.4%

Nc1nc(Sc2ccc([N+](=O)[O-])c3nonc23)c2ncn(C3OC(CO)C(O)C3O)c2n1 (stereo unspecified)
inactive: [1] -0.7% | [2] -11.3% | [3] 3% | [4] 26.6% | [5] -6.3% | [6] 11.9%

O=C1OC(c2ccccc2)=N/C1=C\c1cccc2ccccc12
inactive: [1] -45.9% | [2] -36.6% | [3] -13.6% | [4] 0.35% | [5] -16.4% | [6] -31.1%

COc1cc(/C=C(/C#N)C(N)=O)cc(OC)c1OC
inactive: [1] 15.6% | [2] 10.6% | [3] 18.9% | [4] 12.3% | [5] 11.1% | [6] 14.8%

COc1ccccc1NC(=O)N(C)Cc1ccc(Cl)cc1
inactive: [1] 11.3% | [2] 18.6% | [3] 18.9% | [4] 3.75% | [5] 47.1% | [6] 33.1%

COc1ccc(/C(N=Nc2ccccc2)=N/N=C(N)N)cc1
inactive: [1] 24.3% | [2] 6.35% | [3] 12.1% | [4] -2.6% | [5] 36.9% | [6] 8.2%

CCOc1cn(C2OC(CO)C(O)C2O)c(=O)[nH]c1=O (stereo unspecified)
inactive: [1] -33.9% | [2] -28.4% | [3] -16.2% | [4] 3.55% | [5] -25.2% | [6] 3.5%

COc1ccc(/C=C2\N=C(c3ccccc3)OC2=O)c(Cl)c1OC
inactive: [1] -9.35% | [2] -3.5% | [3] -25% | [4] 1.6% | [5] -5.25% | [6] -3%

COC(=O)n1sc(SC)nc1=N
inactive: [1] 3.75% | [2] -3.95% | [3] -8.9% | [4] -14.3% | [5] -17.1% | [6] 3.55%

O=CNNC(=O)CN1C(=O)c2ccccc2C1=O
inactive: [1] 3.3% | [2] -0.45% | [3] 3.4% | [4] 17.8% | [5] -3.35% | [6] -6.65%

Nc1ccc(-c2c[nH]c(=O)c([N+](=O)[O-])c2)cc1
inactive: [1] 3.5% | [2] -6.05% | [3] -1.35% | [4] -28.5% | [5] 3.5% | [6] -6.4%

Oc1ccc([C@H]2Oc3c(c(O)cc4c3C3c5c(O)cc(O)cc5OC(c5ccc(O)cc5)(O4)[C@H]3O)CC2O)cc1 (stereo partly specified)
inactive: [1] 1.85% | [2] -4.6% | [3] -20.9% | [4] -4.65% | [5] -7% | [6] -5.75%

COc1ccccc1C=Nc1ccc(O)cc1
inactive: [1] 8.45% | [2] 12.3% | [3] 3.9% | [4] -26.6% | [5] 3.5% | [6] 37.5%

Cc1c(-c2nnc(-c3ccccc3)o2)c(=O)n(-c2ccccc2)n1C
inactive: [1] -7.3% | [2] -6.6% | [3] -30.2% | [4] -27.1% | [5] -26.1% | [6] -21.6%

CCCCONC(N)=O
inactive: [1] -12.2% | [2] -11.1% | [3] -23.4% | [4] 7.75% | [5] -5.15% | [6] -5.95%

CC1=COC(=O)[C@@H]2[C@@H](C)CC[C@@H]12
inactive: [1] 1.1% | [2] -3.65% | [3] -9.6% | [4] 10.3% | [5] 6.05% | [6] -4.2%
